Tests used:
Assay in all cases: phenotypically active (imaging signature differs from DMSO and reproducible) at any of 0.3-9 uM (binary (1 = active, 0 = inactive)); higher = active
Conditions in all cases: treatment time: 24 h
[1] = system: A549-ACTB-RAB5A
Method in brief: (§1)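 Two criteria together defined phenotypic activity: deviation and reproducibility. Deviation meant ≥3 of 4 wells beyond the 95th percentile of Euclidean distances in solvent control wells, and reproducibility meant a median replicate Pearson correlation above the 95th percentile of non-replicates. Wells had been treated for 24 h at 0.3, 1, 3 or 9 µM in fifteen gene-edited A549, HepG2 and WPMY1 reporter lines before live imaging.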

[2] = system: A549-CANX-COX4
Method in brief: as §1

[3] = system: A549-GM130-SQSTM1
Method in brief: as §1

[4] = system: A549-TP53BP1-CLTA
Method in brief: as §1

[5] = system: A549-TUBA1B-RELA
Method in brief: as §1

[6] = system: HepG2-ACTB-RAB5A
Method in brief: as §1

[7] = system: HepG2-CANX-COX4
Method in brief: as §1

[8] = system: HepG2-GM130-SQSTM1
Method in brief: as §1

[9] = system: HepG2-TP53BP1-CLTA
Method in brief: as §1

[10] = system: HepG2-TUBA1B-RELA
Method in brief: as §1

[11] = system: WPMY1-ACTB-RAB5A
Method in brief: as §1

[12] = system: WPMY1-CANX-COX4
Method in brief: as §1

[13] = system: WPMY1-GM130-SQSTM1
Method in brief: as §1

[14] = system: WPMY1-TP53BP1-CLTA
Method in brief: as §1

[15] = system: WPMY1-TUBA1B-RELA
Method in brief: as §1

Measured: phenotypically active

CC(=O)OC(C)C[N+](C)(C)C (stereo not given) [methacholine]
inactive: [1] 0 | [2] 0 | [3] 0 | [4] 0 | [5] 0 | [6] 0 | [7] 0 | [8] 0 | [9] 0 | [10] 0 | [11] 0 | [12] 0 | [13] 0 | [14] 0 | [15] 0

O=C(Nc1cccnn1)N1CCN(c2nccc(-c3ccc(F)c(F)c3)n2)CC1
inactive: [1] 0 | [2] 0 | [3] 0 | [4] 0 | [5] 0 | [6] 0 | [7] 0 | [8] 0 | [9] 0 | [10] 0 | [11] 0 | [12] 0 | [13] 0 | [14] 0 | [15] 0

COc1ccc([C@@H]2CNC(=O)C2)cc1OC1CCCC1 [(R)-(-)-Rolipram]
inactive: [1] 0 | [2] 0 | [3] 0 | [4] 0 | [5] 0 | [6] 0 | [7] 0 | [8] 0 | [9] 0 | [10] 0 | [11] 0 | [12] 0 | [13] 0 | [14] 0 | [15] 0

NC12CC3CC(CC(C3)C1)C2 [amantadine]
inactive: [1] 0 | [2] 0 | [3] 0 | [4] 0 | [5] 0 | [6] 0 | [7] 0 | [8] 0 | [9] 0 | [10] 0 | [11] 0 | [12] 0 | [13] 0 | [14] 0 | [15] 0

CN(C)CCC[C@@]1(c2ccc(F)cc2)OCc2cc(C#N)ccc21 [escitalopram]
inactive: [1] 0 | [2] 0 | [3] 0 | [4] 0 | [5] 0 | [6] 0 | [7] 0 | [8] 0 | [9] 0 | [10] 0 | [11] 0 | [12] 0 | [13] 0 | [14] 0 | [15] 0

O=C1NCCCC1C(=O)NCCc1c[nH]c2ccc(O)cc12 (stereo not given)
inactive: [1] 0 | [2] 0 | [3] 0 | [4] 0 | [5] 0 | [6] 0 | [7] 0 | [8] 0 | [9] 0 | [10] 0 | [11] 0 | [12] 0 | [13] 0 | [14] 0 | [15] 0

S=P(N1CC1)(N1CC1)N1CC1 [thiotepa]
inactive: [1] 0 | [2] 0 | [3] 0 | [4] 0 | [5] 0 | [6] 0 | [7] 0 | [8] 0 | [9] 0 | [10] 0 | [11] 0 | [12] 0 | [13] 0 | [14] 0 | [15] 0

O=C(NCC1CCCCN1)c1cc(OCC(F)(F)F)ccc1OCC(F)(F)F (stereo not given) [flecainide]
inactive: [1] 0 | [2] 0 | [3] 0 | [4] 0 | [5] 0 | [6] 0 | [7] 0 | [8] 0 | [9] 0 | [10] 0 | [11] 0 | [12] 0 | [13] 0 | [14] 0 | [15] 0

CC1(C)CCC(C)(C)c2cc(C3(c4ccc(C(=O)O)cc4)OCCO3)ccc21
inactive: [1] 0 | [2] 0 | [3] 0 | [4] 0 | [5] 0 | [6] 0 | [7] 0 | [8] 0 | [9] 0 | [10] 0 | [11] 0 | [12] 0 | [13] 0 | [14] 0 | [15] 0

Nc1ncnc2c1ncn2[C@H]1O[C@@H](C(=O)N2CCN(CC(=O)Nc3cccc4c3CNC4=O)CC2)[C@H](O)[C@@H]1O
inactive: [1] 0 | [2] 0 | [3] 0 | [4] 0 | [5] 0 | [6] 0 | [7] 0 | [8] 0 | [9] 0 | [10] 0 | [11] 0 | [12] 0 | [13] 0 | [14] 0 | [15] 0

CC(COc1ccccc1)N(CCCl)Cc1ccccc1 (stereo not given) [phenoxybenzamine]
inactive: [1] 0 | [2] 0 | [3] 0 | [4] 0 | [5] 0 | [6] 0 | [7] 0 | [8] 0 | [9] 0 | [10] 0 | [11] 0 | [12] 0 | [13] 0 | [14] 0 | [15] 0

C#CCN(C)Cc1ccccc1 [pargyline]
inactive: [1] 0 | [2] 0 | [3] 0 | [4] 0 | [5] 0 | [6] 0 | [7] 0 | [8] 0 | [9] 0 | [10] 0 | [11] 0 | [12] 0 | [13] 0 | [14] 0 | [15] 0
